The results in this text go back to PubChem BioAssay (EPA / NIEHS).

Calls of active or inactive are those of the source. How the source made its calls: active means hit-call score of the fitted dose curve at least 0.9, where 1 is the maximum; inactive means score below 0.9.

Read-out in this assay: Phosphatase and tensin (PTEN), PTEN (gene 5728)
The experiment in a line: LTEA_HepaRG_PTEN: Life Technologies and Expression Analysis (LTEA) Assay for Phosphatase and tensin (PTEN) using HepaRG (AID 2283523). The note with it: mRNA level, 48 h; actives raise or lower the signal. The method, then: LTEA_HepaRG is a cell based, multiplexed-readout assay that uses HepaRG, a human liver cell line, with measurements taken at 48 hours after chemical dosing on a 96-well plate.LTEA_HepaRG_PTEN is one of 102 assay component(s) measured in the LTEA HepaRG cell culture assay. It is a marker of Cell proliferation, survival, death.Data from the assay component LTEA_HepaRG_PTEN was analyzed into 1 endpoint. This assay endpoint, LTEA_HepaRG_PTEN, was analyzed with bidirectional fitting relative to DMSO as the negative control and baseline of activity. Using a type of inducible reporter, measures of mRNA induction for gain or loss-of-signal activity can be used to understand regulation of transcription factor activity. To generalize the intended target to other relatable targets, this assay endpoint is annotated to the phosphatase intended target family, where the subfamily is dual-specific phosphatase.
A total of 1060 chemcials from the ToxCast library were tested in eight-point concentration-response experiments. Cell culture and cytotoxicity assays were conducted at Thermo Fisher Scientific's Custom Services facility (Madison, WI). A single lot of human HepaRG cells (Thermo Fisher Scientific, Frederick, MD) was used for the cell culture experiments. 96-well format collagen type I coated plates of human HepaRG cells were prepared using established methods. Briefly, cryopreserved HepaRG cells were thawed, plated at a density of approximately 100,000 cells/well in HepaRG Thaw, Plate, and General Purpose media (HPRG770, Thermo Fisher Scientific), and incubated for 48 hours. 0.5% DMSO was selected as vehicle control to balance the requisite need of DMSO in HepaRG cultures to maintain differentiation (for example, baseline metabolism, proportions of hepatocytes vs. cholangiocytes), while enabling further hepatic receptor pathway activation (for example, PXR and CAR) in response to chemical exposure. 48 hours after plating, the culture medium was replaced with HepaRG Serum-Free Incudtion Media. Cells were exposed to each test chemical in duplicate and maintained in CO2 incubators for another 48 hours. Chemical plates were thawed to room temperature and 200x concentrations of treatment groups were prepared. 8-point conentration-reponse curves were made with the highest exposure at 100 uM, followed by half-log dilutions, all in 0.5% DMSO. Each test plate contained variouse controls, induction positive controls (1mM phenobarbital), cytotoxicity positive controls ([…] aflatoxin B1), vehicle controls (0.5% DMSO), and total lysis controls (0.5% DMSO). Cell morphology images were taken using an Essen IncuCyte FLR automated microscope, with six 96-well plates imaged in about 24 minutes. Images were captured and exported and JPEG files. Spent culture media was transfered to black-well plates for the LDH assay, and remaining media was sorted at -80 C for later use. Cells were treated with RLT buffer and frozen until shipped for gene expression analysis. Total RNA was isolated from the cell suspension in 75 uL of Buffer RLT (Qiagen, Germantown, MD 20874) by Quintiles/Expression Analysis (Durham, NC) using a custom isolation procedure. Total RNA from each plate well was transferred to a preamplification plate. Fluidigm's 96.96 Dynamic ArrayTM (Fluidigm, Amsterdam, the Netherlands) technology was used for gene expression analyses by quantitative reverse transcription polymerase chain reaction (qRT-PCR, performed by Quintiles/Expression Analysis, Durham, NC)89. Standard TaqManTM Assays (Applied Biosystems/ThermoFisher Scientific, Foster City, CA) were used to assess the expression of 93 genes selected based on their selectivity and sensitivity to important hepatic receptors known to be modulated by environmental chemicals; importance in human hepatocyte functionality; and hepatotoxicity. […]
`NC(=O)O`: the compound was called inactive.
Still for that read-out and setting: then `CCCCCCCCc1ccc(O)cc1`, with “inactive”; and `O=C(O)C(Cl)(Cl)Cl`, with “inactive”.
Regarding `COc1cc(-c2ccc(N)c(OC)c2)ccc1N`, the call was inactive.
In the case of `Cc1ccccc1N`, the compound was classed as inactive.
Take `C=CC(=O)OCCCCCC(C)C`: the call was inactive.
As to `CC12CC1(C)C(=O)N(c1cc(Cl)cc(Cl)c1)C2=O` (stereo unspecified), the compound was called inactive.
In the case of `O=C(Nc1ccc2[nH]ccc2c1)c1cc2cc(F)ccc2n1Cc1cccc(F)c1`, the call was inactive.
As for `O=C1C2(Cl)C3(Cl)C4(Cl)C(Cl)(Cl)C5(Cl)C3(Cl)C1(Cl)C5(Cl)C24Cl` (stereo unspecified), the call was inactive.
Still for that read-out and setting: then `CCOP(=S)(OCC)Oc1nc(Cl)c(Cl)cc1Cl`, with “inactive”; and `CC(C)(c1ccccc1)c1ccc(O)c(C(C)(C)c2ccccc2)c1`, with “inactive”; and `CC(C)(OO)c1ccccc1`, with “inactive”.
`O=C(O)C(F)(F)C(F)(F)C(F)(F)C(F)(F)C(F)(F)C(F)(F)F`: the compound was classed as inactive.
Take `CCC(=O)C(CC(C)N(C)C)(c1ccccc1)c1ccccc1` (stereo unspecified): the result was inactive.
With `C[C@]12CCC(=O)C[C@@H]1CC[C@@H]1[C@@H]2CC[C@]2(C)[C@@H](O)CC[C@@H]12`, the compound was called inactive.
On the same count and under the same terms, the entry for `Cn1sc(Cl)cc1=O` is “inactive”; for `O=c1[nH]c(=O)[nH]c(=O)[nH]1` it is “inactive”.
On to `CC(C)(C)c1cc(O)ccc1O`, for which the result was inactive.
Turning to `CC(=O)[O][Hg][c]1ccccc1`, the AC50 is 69.5 µM (active).
Consider `CC(C)(C)CC(C)(C)c1ccc(O)cc1`, for which the compound was called inactive.
Take `CCOP(=S)(OCC)SCSP(=S)(OCC)OCC`: the result was inactive.
Regarding `CCN1CCC2(CC1)COc1cc3c(cc12)N(C(=O)c1ccc(-c2ccc(-c4nnc(C)o4)cc2C)cc1)CC3`, the AC50 was 22.7 µM (active).
Regarding `CCC(C)(C)c1ccc(O)c(C(C)(C)CC)c1`, the outcome was inactive.
Still for that read-out and setting: then `O=C(O)C(F)(F)C(F)(F)C(F)(F)C(F)(F)C(F)(F)C(F)(F)C(F)(F)C(F)(F)C(F)(F)C(F)(F)F`, with “inactive”; and `CN(C)N=O`, with “inactive”; and `ClC1(Cl)C2(Cl)C3(Cl)C4(Cl)C(Cl)(Cl)C5(Cl)C3(Cl)C1(Cl)C5(Cl)C24Cl` (stereo unspecified), with “inactive”.
As for `C[C@@H]1C[C@@H]([C@H](O)CC2CC(=O)NC(=O)C2)C(=O)[C@@H](C)C1`, the half-maximal activity concentration (AC50) was 87.6 µM (active).
For the compound `ClCC(Cl)CCl`, the compound was called inactive.
`O=[N+]([O-])c1ccc(O)c([N+](=O)[O-])c1`: the AC50 is 31.8 µM (active).
Regarding `Oc1cccc2cccnc12`, the compound was called inactive.
For `C=C(C)C(=O)[O][Sn]([CH2]CCC)([CH2]CCC)[CH2]CCC`, the AC50 was 15.8 µM (active).

One may read the AC50 as the concentration at which the activity in the assay is half-maximal.
